Source: PubChem BioAssay (Broad Institute)
aSyn 5UTR act: Activators working through SNCA 5'UTR binding (MLPCN) | alpha-synuclein 5'UTR reporter, activators screen | activity score, % (tested at 7.5 µM), hits read low | 7.1% of 300,000 active | AID 1814; in the data active = activity score below about -60%
Active calls of the source: *. A selection follows.

SMILES | aSyn 5UTR act
O=C1Nc2ccccc2S/C1=C\C(=O)N1CCCC1 | -140*
CSc1cccc(NC(=O)c2cccc3cccnc23)c1 | -134*
Cc1csc(NC(=O)Nc2cccc(Cl)c2)n1 | -203*
CSc1ncccc1C(=O)OCc1ccccc1 | -66*
Cc1cc(C(F)(F)F)c2c(N)c(C(=O)Nc3cc(C)on3)sc2n1 | -125*
O=c1c(Cl)c(O)c2cccc3c4ccccc4n1c23 | -64*
C=CCn1c(C)cc(C(=O)COC(=O)[C@@H](NC(=O)c2ccccc2Cl)C(C)C)c1C | -70*
Cc1ccc2c(Cl)c(C(=O)N/N=C/c3cccn3C)sc2c1 | -135*
COc1ccc(-c2cn3ccccc3n2)cc1[N+](=O)[O-] | -162*
CCOC(=O)c1sc(NC(=O)c2ccc(Cl)s2)cc1C | -196*
COC(=O)c1c(NC(=O)COc2ccc(Cl)cc2)sc2c1CC(C)(C)NC2(C)C | 83
Cc1cccc(C(=O)NC(=O)Nc2c(C)cc(C)nc2C)c1 | -147*
Cc1ccc(-c2cc(C(=O)NCc3ccco3)no2)cc1 | -154*
N=c1ccn(CC(=O)c2ccc(-c3ccccc3)cc2)cc1 | 110
Cc1ccc(NC(=O)c2cc(-c3ccccc3O)n[nH]2)cc1Cl | -110*
COC(=O)c1cccc(CSc2nc3ccccc3[nH]2)c1 | -72*
COc1ccc(NC(=O)Nc2cc(C)ccc2F)cc1 | -164*
CCn1c(COc2ccc(OC)cc2)nc2ccccc21 | -94*
O=C(NCCc1ccccc1)c1ccc(Cl)c([N+](=O)[O-])c1 | -99*
Cc1ccccc1SCCNC(=O)c1ccccc1Br | -107*
Cc1nc(N2CCN(S(=O)(=O)c3ccccc3)CC2)c2cc(-c3ccccc3)sc2n1 | -113*
Fc1ccccc1-c1nc2ccccc2[nH]1 | -128*
NC(=O)c1ccccc1-c1nc(-c2ccccc2)no1 | -82*
COC(=O)Cc1c(OC)ccn(CCc2c[nH]c3ccccc23)c1=O | -149*
Cc1ccc(NC(=O)CSCc2ccco2)cc1 | -130*
SMILES | aSyn 5UTR act
COc1cc2c(cc1NC(=O)COC(=O)[C@@H](NC(=O)c1ccccc1F)C(C)C)oc1ccccc12 | -85*
CC(C)COc1ccc(C(=O)Nc2ncn[nH]2)cc1 | -66*
Oc1c(Br)cc(C2N=C(c3ccccc3)NO2)cc1Br (centres undefined) | -65*
Cc1ccc(/C=N/NC(=O)c2cc(-c3cccnc3)nc3ccccc23)cc1 | 81
CC(=O)c1ccc(NC(=O)N2CCc3ccccc3C2)cc1 | -87*
COC(=O)c1cc(C)ccc1OCc1ccc([N+](=O)[O-])cc1 | -79*
Cc1ccc(NC(=O)c2ccc(F)cc2F)cc1 | -195*
CS(=O)(=O)c1ccc2nc(NC(=O)C3COc4ccccc4O3)sc2c1 (centres undefined) | -98*
C=CCOc1ccc(/C=C2\SC(N3CCCCC3)=NC2=O)cc1 | -66*
CCOc1ccc(NC(=O)Nc2ccc3nccnc3c2)cc1 | -96*
Cn1c(/C(C#N)=C(\O)c2ccc([N+](=O)[O-])s2)nc2ccccc21 | -115*
CCOc1ccc2nc(NC(=O)Nc3cccs3)sc2c1 | -103*
Fc1cccc(CSc2nc3ccncc3[nH]2)c1 | -80*
O=C(c1ccccc1)N1CCN(c2ncnc3c(-c4ccccc4)nsc23)CC1 | -125*
CCn1c(C)nc2cc(C(=O)NNC(=S)Nc3ccccc3)ccc21 | -164*
Cc1[nH]n(-c2ccccc2)c(=O)c1N=Nc1ccc2c(c1)OCCO2 | -220*
CCN1/C(=C/c2ccc3cc(C)ccc3[n+]2CC)Sc2ccccc21 | 100
c1ccc(Cn2nnc(-c3ccccc3)n2)cc1 | -62*
O=c1oc2ccccc2cc1-c1nnc(NCc2ccco2)s1 | -131*
Cc1ccc(/C=N/NC(=O)c2ccc(Br)o2)s1 | -111*
COc1ccc(C(=O)C(CN2CCCC2)c2ccccc2)cc1 (centres undefined) | -112*
O=C(N=Nc1c(O)[nH]c2ccccc12)c1ccco1 | -170*
O=C(O)c1ccc(N/N=C/c2ccc(-c3ccc(Cl)cc3Cl)o2)cc1 | -62*
COc1cccc(NC(=S)NN=C2CCCCCC2)c1 | -146*
CCN(CC)C(=O)c1ccc2nc3ccccc3nc2c1 | 50
SMILES | aSyn 5UTR act
O=C(C1=C[C@@H](c2csc3ccccc23)C[C@@H](OCc2ccc(CO)cc2)O1)N1CCN(Cc2ccc3c(c2)OCO3)CC1 | 69
COc1ccc(C(=O)NC(=S)NC(C)C)cc1Br | -70*
C/C(=N\NC(=O)c1cccc(F)c1)c1cccc(NC(=O)c2ccc(F)cc2)c1 | -72*
COc1cc(OC)cc(-c2nc(-c3ccc(Br)cc3)no2)c1 | -164*
Cc1nc2sc(-c3ccccc3)cc2c(=O)n1-n1cccc1 | -189*
CC(C)n1nnc(-c2ccc(OCc3ccccc3F)cc2)n1 | -100*
Cc1c(O)ccc(/C=N/Nc2nc(-c3cccnc3)nc3ccccc23)c1O | -77*
O=C1C(=C2SCCCS2)CC/C1=C\c1ccc(F)cc1 | 119
O=c1nc(/C=C/c2cc([N+](=O)[O-])ccc2Cl)cc(C(F)(F)F)[nH]1 | -67*
Cc1ccc(-c2cc(C(=O)N/N=C/c3c(C)nn(C)c3C)c3ccccc3n2)cc1C | -73*
COc1ccc(-n2ncc3c(NCc4ccco4)ncnc32)cc1 | -162*
CN(C)c1ccc(N=Nc2ccccc2C(=O)OCC(=O)NC2CCCC2)cc1 | -112*
CSc1nnc(-c2cc3c(s2)-c2ccccc2CC3)o1 | -169*
Cc1cc(NC(=S)NC(=O)C2CC2)ccc1Br | -114*
COc1cc(C(=O)N/N=C(\C)c2ccccn2)cc(OC)c1OC | 109
Cc1cc(C)cc(N(CC(=O)Nc2ccc(-c3nc4ccc(C)cc4s3)cc2)S(C)(=O)=O)c1 | -100*
CCn1c(C)cc(/C=C2/SC(=S)NC2=O)c1C | -67*
c1ccc(C2=Nc3ccccc3NC(c3ccccc3)C2)cc1 (centres undefined) | -178*
CC(=O)Nc1ccc(NC(=O)c2ccccc2F)cc1 | -81*
Cc1nc2oc3ccc(F)cc3c(=O)c2cc1C(=O)NC(C)(C)C | -76*
O=C1c2ccccc2C(=O)N1CCOc1ccccc1 | -96*
CSc1ccc(NC(=O)NCc2ccccc2)cc1 | -152*
CSc1ccccc1NC(=O)Nc1cccc(F)c1 | -82*
COc1ccc(C=C(c2nc3ccccc3s2)c2nc3ccccc3s2)cc1O | -281*
CC(C)Cn1c(/C=C/c2ccccc2)nc2ccccc21 | -114*
SMILES | aSyn 5UTR act
CCCCc1nc2cc(C(=O)N3CCC(O)CC3)ccc2o1 | -83*
C=CCNc1nc(N)c([N+](=O)[O-])c(Nc2ccccc2OC)n1 | 61
O=C(Cc1ccccn1)c1ccc(F)cc1 | -64*
c1ccc2c(c1)CCN(c1nc3cc4c(cc3s1)OCCO4)C2 | 75
CN1CCc2nc(SCC(=O)Nc3ccc(Cl)cc3)c(C#N)cc2C1 | -65*
CCS(=O)(=O)N1Cc2ccccc2CC1C(=O)Nc1nc2c(C)cccc2s1 (centres undefined) | -69*
c1cncc(-c2nc3ccccc3[nH]2)c1 | -88*
COc1ccc(Cc2nc(-c3cccc(C)c3)no2)cc1 | -102*
COc1ccc(SC[C@H](CC(C)C)N2CCN(C)CCC2=O)cc1 | -86*
O=C(CCl)N(C/C=C/c1ccccc1)c1ccc2c(c1)OCCO2 | -81*
